An excerpt weighted towards active compounds, which were near 11% of everything screened.
HPGD block = qHTS Assay for Inhibitors of HPGD (15-Hydroxyprostaglandin Dehydrogenase). purified HPGD, NADH fluorescence kinetic, PGE2 substrate. Potency, µM, for the others: at the highest dose activity change, negative = inhibition, usual class: inhibitors. hit rate 4.3% among 150,000. AID 894, 2007; also: potency is read from the fitted curve at half-maximal effect
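20 nM HPGD preincubated 15 min at room temperature with compound in 50 mM Tris-HCl pH 8, 0.01% Tween 20. Started with 1 mM NAD+ and 30 uM prostaglandin E2; NADH fluorescence (360/450 nm) read 5 times over 30-s intervals, last minus first.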
ALDH1A1 block = qHTS Assay for Inhibitors of Aldehyde Dehydrogenase 1 (ALDH1A1); Potency, µM (series often up to 75.3 µM), for the others: at the top dose activity, negative = inhibition, hits mostly inhibitors; Aldehyde dehydrogenase 1A1 (Homo sapiens), P00352; Purified ALDH1A1, NADH fluorescence, propionaldehyde substrate; hit rate 7.3% among 220,000;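 also: potency is read from the fitted curve at half-maximal effect; plate controls were no enzyme wells and a reference inhibitor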
Target sequence (P00352 whole entry, looked up): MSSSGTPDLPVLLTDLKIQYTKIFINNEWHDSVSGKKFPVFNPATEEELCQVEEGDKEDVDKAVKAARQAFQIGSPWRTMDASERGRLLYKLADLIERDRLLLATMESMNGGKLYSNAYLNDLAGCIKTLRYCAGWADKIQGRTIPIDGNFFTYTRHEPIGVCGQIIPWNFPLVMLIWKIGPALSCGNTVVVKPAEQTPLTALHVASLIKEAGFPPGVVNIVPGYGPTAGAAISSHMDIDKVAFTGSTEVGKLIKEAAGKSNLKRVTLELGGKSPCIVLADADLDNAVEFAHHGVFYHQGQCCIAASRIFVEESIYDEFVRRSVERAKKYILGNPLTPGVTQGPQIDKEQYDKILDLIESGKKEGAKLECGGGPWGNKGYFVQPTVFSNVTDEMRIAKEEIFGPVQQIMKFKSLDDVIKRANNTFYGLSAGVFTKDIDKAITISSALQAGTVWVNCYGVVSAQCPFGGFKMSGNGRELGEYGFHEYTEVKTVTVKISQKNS
PNC assembly inh = High Content Assay for Compounds that inhibit the Assembly of the Perinucleolar Compartment; PC3M PTB-GFP, PNC prevalence imaging, 16 h; active compounds read low; activity change (PNC), negative = inhibition, % at 10 µM; hit rate 3.1% among 140,000; AID 2417, 2010;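 active = readout at or below -70, meaning at least 70% loss of cells showing the perinucleolar compartment, a nuclear body marking cancer cells; inconclusive = readout between -30 and a set limit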;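 also: plate controls were DMSO wells for no effect and camptothecin positive control wells for full effect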
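Compounds are pinned in duplicate onto adhered PC3M cells stably expressing GFP-tagged PTB and incubated 16 h at 37 C. Cells are then fixed, nuclei stained with Hoechst, and PNC-positive cells counted.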
* marks the source's active call; other numbers are inactive results; ? = inconclusive; nt = no result given; ! = repeats disagree; [ ] = dose if it differs, or a comment. Unless noted, calls follow the shape of the dose curve; as a rule, active = well fitted inhibition curve with a large enough effect (not every such curve was filed as active); inconclusive = small, poorly fitted or top-dose-only effect, or another doubt; inactive = no such curve, though single readings can be large or run the other way. Unless noted, % is scaled to controls: 0 for no effect and ±100 for the full control effect.

SMILES	HPGD block	ALDH1A1 block	PNC assembly inh
Cc1nc2nc[nH]c2cc1Br	-18%	-20%	3
COc1ccc(C(=O)NCCn2cc(SCC(=O)NCc3ccco3)c3ccccc32)cc1	-17%	25µM*	-2
c1cncc(-c2nnc(-c3cccnc3)nn2)c1	8.9µM*	11µM*	?
CCOc1ccc(-c2cn3ccccc3n2)cc1[N+](=O)[O-]	-7%	?	?
COc1ccc(C=O)cc1OC(=O)C1(C)Cc2ccccc2C(=O)O1 (stereo unspecified)	nt	5µM*	nt
CCN(CC)S(=O)(=O)c1ccc2oc(C(=O)NC3CCCc4ccccc43)c(C)c2c1 (stereo unspecified)	-18%	4%	9
Cc1cc([N+](=O)[O-])ccc1NC(=S)NC(=O)Cc1ccccc1	18µM*	?	28
Cc1ccc(C(=O)N(Cc2nc(-c3ccc(C)cc3)no2)C(C)C)cc1	-15%	-4%	24
Cc1cc(OCc2cccc(Cl)c2)c(C)cc1CN1CCOCC1	nt	5%	nt
CCc1ccccc1NCC(=O)Nc1ccccc1C(=O)OC	nt	?	-17
Cc1nc(NC(=O)c2ccc([N+](=O)[O-])cc2Cl)sc1C(=O)N(C)C	14µM*	13µM*	36
CCOC(=O)c1c(NC(=O)Cn2nc(C(=O)O)c3ccccc3c2=O)sc(CC)c1C	nt	2%	nt
COc1cc(/C=C2/SC(=S)N(c3ccccc3)C2=O)ccc1Oc1nc(N2CCOCC2)nc(N2CCOCC2)n1	-14%	0.4µM*	?
COC(=O)[C@@H]1CC[C@H](C)[C@@H](c2ccc(C)cc2)N1C(=O)c1ccc(/C=N\O[C@@H](C)c2cc(-c3c(C)cc(C)cc3C)no2)cc1	nt	8%[13.5 µM]	nt
O=C1Cc2ccccc2C(=O)N1Cc1ccccc1	?	?	12
CC1(C)CC(=O)C2=C(C1)Nc1ccccc1NC2	nt	-9%	nt
CCOC(=O)c1cnc(-n2nc(C)cc2C)nc1Nc1ccc(C)cc1	-3%	0%	5
O=C(Nc1ncc(Cc2ccccc2)s1)C1COc2ccccc2O1 (stereo unspecified)	-8%	-7%	?
O=C(CSc1nnc(-c2ccccc2Br)o1)N1CCc2ccccc2C1	25µM*	?	-22
CCOC(=O)Nc1nnc(-c2ccc(OC)c(OC)c2)s1	?	?	-19
CC(C(=O)O)n1c(-c2ccn[nH]2)n[nH]c1=S (stereo unspecified)	nt	-3%	nt
CCCCCOCC(O)CCC(=O)NN (stereo unspecified)	-5%	-2%	82
Cc1cc(C)cc(NC(=S)NCc2cccs2)c1	14µM*	-3%	6
Cc1ccc(CCNc2ccccc2C)cn1	-21%	-5%	?
Cc1ccc(C(=O)Cn2c(C(=O)/C=C/c3ccccc3)nc3ccccc32)cc1	-22%	?	66
SMILES	HPGD block	ALDH1A1 block	PNC assembly inh
O=c1cc(N2CCCCC2)c(-c2ccccc2)nn1Cc1ccc(Cl)cc1Cl	-22%	?	43
Cc1ccccc1-c1nc(-n2ccnc2)c2ccccc2n1	-10%	-3%	nt
Cc1ncoc1C(=O)N1CCCC(C(=O)c2cccc(C(F)(F)F)c2)C1 (stereo unspecified)	nt	-5%	nt
CC(=O)c1c(C)nc(-c2ccc(Cl)cc2Cl)n1O	-16%	9%	-100*
CN(C)/C=C/C(=O)c1ccccc1OCc1cnc(Cl)s1	nt	0%	nt
CCOC(=O)CN1C(=O)C(C)(C)Oc2ccc(C(=O)Nc3ccccc3)cc21	nt	?	12
CCOC(=O)c1c(NC(=O)COC)sc2c1CCCC2	-15%	?	-84*
O=C1C(Cl)=C(N2CCCCC2)C(=O)N1c1ccccc1	18µM*	?	?
O=C(O)CCCCCNC(=O)/C=C/c1ccco1	nt	2%	nt
O=c1cc(-c2ccc(O)cc2)oc2cccc(O)c12	?	-8%	nt
CC(C)OC(=O)C1CC(C)(O)C(=O)C(C(=O)OC(C)C)C1c1ccc([N+](=O)[O-])cc1 (stereo unspecified)	nt	-8%	nt
CC(=O)c1c(C)[nH]c(C(=O)OC(C)C(=O)Nc2cc(S(=O)(=O)N3CCCCC3)ccc2Cl)c1C (stereo unspecified)	-1%	4%	?
Cc1cccc2sc(NC(=O)[C@H](C)N3C(=O)C4CC=CCC4C3=O)nc12 (stereo partly specified)	nt	14µM*	nt
Cn1c(=O)c2ncn(CC(=O)NCCC3=CCCCC3)c2n(C)c1=O	-15%	?	-100*
Cc1ccc(N(CC(=O)NCc2cccs2)S(=O)(=O)c2cccs2)cc1	-12%	?	-83*
Cc1ccc(/C=N/n2c(C)nnc2C)s1	-14%	8%	-25
CC1(C)CC(=O)C(C(C#Cc2ccccc2)C2=C(O)CC(C)(C)CC2=O)=C(O)C1	7.9µM*	6.3µM*	11
O=C(N/C(=C/c1ccco1)C(=O)N1CCCCC1)c1cccs1	-20%	-9%	13
O=C(Nc1ccc(Nc2ccccc2)cc1)C(Cl)(Cl)Cl	32µM*	?	19
C/C=C/CSc1nc2c(c(=O)[nH]c(=O)n2C)n1Cc1ccc(C)cc1	18µM*	10µM*	26
O=C(NC1CCCC1)c1ccc(Br)o1	16µM*	-3%	-85*
CCN1C(=O)/C(=C\c2ccc(-c3ccc([N+](=O)[O-])cc3OC)o2)SC1=Nc1cccc(C(=O)O)c1	nt	0.63µM*	nt
O=C(COc1ccccc1)NCC(=O)N/N=C/c1cccs1	-18%	22µM*	-7
c1ccc(-c2noc(CSc3nnc(Cc4cccs4)n3-c3ccccc3)n2)cc1	-1%	?	8
O=C(Nc1ccc(F)cc1)c1ccccc1CC[N+](=O)[O-]	-10%	?	?
SMILES	HPGD block	ALDH1A1 block	PNC assembly inh
CCc1ccc(OCc2n[nH]c(=S)n2Cc2ccccc2)cc1	nt	-4%	nt
CC(=O)Nc1ccc(C(=O)OCc2ccc(Cl)cc2)cc1	-11%	14%	59
Cc1nc2scc(-c3cccs3)c2c(=O)n1CC(=O)O	-30%	3%	-80*
NC1=NC(c2ccccc2)N=C(Nc2ccccc2)N1 (stereo unspecified)	nt	11%	nt
COc1ccc(CCNC(=O)C(=O)c2c[nH]c3ccccc23)cc1	nt	11%	nt
O=C(Nc1ccc(Nc2ccccc2)cc1)C(Cl)Cl	22µM*	13µM*	-91*
CC(=O)N1N=C(c2ccco2)CC1c1ccc(Br)cc1 (stereo unspecified)	-22%	-2%	-29
COc1cccc(-c2cc(C(F)(F)F)nc(N3CCCCC3)n2)c1	-21%	-11%	51
Cn1c(C(=O)N2CCCC(C(=O)c3ccc(C(F)(F)F)cc3)C2)cc(=O)n(C)c1=O (stereo unspecified)	nt	8%	nt
NC(CCCCCP(=O)(c1ccccc1)c1ccccc1)C(=O)O (stereo unspecified)	nt	4%	nt
Cc1cc(=O)[nH]c(-n2[nH]c(C)cc2=O)n1	-11%	1%	65
Cc1c(C(=O)O)sc(=S)n1-c1ccc(Cl)cc1	-12%	3%	38
Cc1c(C(=O)N2c3ccccc3Sc3ccccc32)cccc1[N+](=O)[O-]	-14%	3%	?
Cc1[nH]n(C)c(=O)c1C(=O)c1c(-c2ccccc2Cl)noc1C	nt	2%	nt

Assay outcomes deposited in PubChem by National Center for Advancing Translational Sciences (NCATS).
